Screening results from PubChem BioAssay.
FMDV antiviral: High Throughput Screening for Foot and Mouth Disease Virus Antivirals | FMDV antiviral cell-based qHTS | Potency, µM (highest dose often 57.9 µM), inactives show top-dose activity change, negative = inhibition, usual class: inhibitors | actives 1.2% (n = 410,000); calls by dose curve; tested in HEK293T cells; note: read-out not given here; potency is the fitted concentration of half-maximal effect; nearly all actives have a fitted effect of over 45% in size
HCMV antiviral: qHTS Assay for inhibitors of the human cytomegalovirus (HCMV) | HFF cells, HCMV-luciferase reporter, 72 h; active compounds read low | activity change, negative = inhibition, % at 57.5 µM | actives 4.5% (n = 410,000) | AID 1259415, 2018; in the data active = activity change below about -60%; inconclusive = no clear call, values can overlap the other calls; inactive = above about -39%
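Screen run at 2 compound doses on HFFs infected with reporter HCMV, MOI 1 PFU/cell. Luciferase activity from cell lysates at 72 h post infection gave inhibition relative to buffer-only and Salinomycin wells.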
VACV mCherry inh: qHTS for Stage-Specific Inhibitors of Vaccinia Orthopoxvirus: mCherry Reporter Primary qHTS; AID 720579, 2013; Vaccinia virus mCherry reporter infection, fluorescence; Potency, µM (top dose mostly 36.5 µM), for inactives: at the highest dose activity change, negative = inhibition, actives largely listed as inhibitors; actives 0.63% (n = 310,000); calls by dose curve; tested in A549 cells; note: potency is the fitted concentration of half-maximal effect; nearly all actives have a fitted effect of over 35% in size
HCV inh: qHTS Assay for Inhibitors of Hepatitis C Virus (HCV); Huh7.5.1 HCVcc-Cre infection, luciferase reporter, 44 h; Potency, µM (top dose mostly 41.8 µM), for inactives: top-dose activity change, negative = inhibition, usual class: inhibitors; actives 3.4% (n = 340,000); AID 651820, 2012; active = well fitted inhibition curve with a large enough effect; inconclusive = small, poorly fitted or top-dose-only effect, or another doubt; inactive = no such curve, though single readings can be large or run the other way; note: potency is the fitted concentration of half-maximal effect
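Cells (1,000/well) were plated 4 h before compound, then infected with HCVcc-Cre virus (~0.5 moi). After 44 h further culture, infection was read as luciferase luminescence following a 15 min substrate incubation at room temperature.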
Vaccinia Venus: qHTS for Stage-Specific Inhibitors of Vaccinia Orthopoxvirus: Venus Reporter Primary qHTS | Vaccinia virus Venus reporter expression, fluorescence | Potency, µM (series often up to 36.5 µM), without a hit: at the top dose activity change, negative = inhibition, usual class: inhibitors | actives 0.46% (n = 330,000); calls by dose curve; tested in A549 cells; note: potency is the fitted concentration of half-maximal effect; nearly all actives have a fitted effect of over 30% in size
The depositor's hits bear a star; [ ] = remark or other dose. In the library only some 7.3% were active in any assay of this set; here they are far more common. % is set by controls: 0 for no effect and ±100 for the full control effect.

Screening COc1cc(C2C(C#N)=C(N)Oc3cc(N(C)C)ccc32)cc2c1OCO2 (centres undefined) returned FMDV antiviral -10%, HCMV antiviral -78*, VACV mCherry inh inconclusive, HCV inh 16% and Vaccinia Venus inconclusive.
For COc1ccc(Br)cc1CNCc1c(C(=O)O)c(C)n(Cc2ccccc2C)c1C the results were FMDV antiviral 1%, HCMV antiviral 1, VACV mCherry inh -2% and Vaccinia Venus 2%.
For CCCCOc1cccc(C(=O)Nc2ccc3oc(-c4cccnc4)nc3c2)c1 the results were FMDV antiviral 16µM*, HCMV antiviral -33, VACV mCherry inh -20% and Vaccinia Venus -15%.
For CN(C)c1ccc(Sc2ccc3nc(N)nc(N)c3c2)cc1 the results were FMDV antiviral -30%, HCMV antiviral -92*, VACV mCherry inh 4.5µM* and Vaccinia Venus 5µM*.
Screening COc1ccc(Br)cc1/C=C/C(=O)Nc1ccc2ccccc2c1 returned FMDV antiviral -7%, HCMV antiviral -37, VACV mCherry inh -28%, HCV inh 10µM* and Vaccinia Venus -23%.
COc1ccc(CCNC(=O)Cn2c(-c3nonc3N)nc3ccccc32)cc1OC was read as FMDV antiviral inconclusive, HCMV antiviral 1, VACV mCherry inh -11%, HCV inh inconclusive and Vaccinia Venus -12%.
For COc1ccccc1-c1cccc([C@@H]2C[C@H]3[C@H](CON3C)CN2Cc2cc(Cl)cc(Cl)c2)c1 the results were FMDV antiviral -23%, HCMV antiviral -4, VACV mCherry inh -21%, HCV inh inconclusive and Vaccinia Venus 4%.
`CCOC(=O)c1c(-c2ccc(F)cc2)csc1NC(=O)c1c(-c2ccccc2)noc1C` gave FMDV antiviral -27%, HCMV antiviral -68*, VACV mCherry inh inconclusive, HCV inh inconclusive and Vaccinia Venus 16%.
For CCOC(=O)c1[nH]c(C)c(CCC(=O)N2CCN(c3ccc(OC)cc3)CC2)c1C the results were FMDV antiviral 4%, HCMV antiviral 0, VACV mCherry inh 8% and Vaccinia Venus -5%.
Screening Cc1cc(Cl)c2oc(C(=O)NC3CCC(O)CC3)c(C)c2c1 (centres undefined) returned FMDV antiviral 55%, HCMV antiviral -10 and HCV inh 14µM*.
COc1ccc(-c2cc(C(F)(F)F)nc(S(=O)(=O)CCCC(=O)Nc3cccc(O)c3)n2)cc1OC was read as FMDV antiviral 20µM*, HCMV antiviral -99*, VACV mCherry inh inconclusive, HCV inh 11µM* and Vaccinia Venus -16%.
Cc1cccc(CN2CCN(Cc3ccc(Cl)cc3)CC2)c1 was read as FMDV antiviral inconclusive, HCMV antiviral 4, VACV mCherry inh -13%, HCV inh 6.3µM* and Vaccinia Venus -1%.
Screening CC1(C(=O)NS(=O)(=O)C2CC2)CCCN(C(=O)c2cccc(OC(F)(F)F)c2)C1 (centres undefined) returned FMDV antiviral -8%, HCMV antiviral -22, VACV mCherry inh 9% and Vaccinia Venus 1%.
`O=C(c1ccc2c(c1)N(Cc1cccc(Cl)c1)C(=O)c1ccccc1S2=O)N1CCN(c2cccc(C(F)(F)F)c2)CC1` (centres undefined) gave FMDV antiviral -15%, HCMV antiviral inconclusive, VACV mCherry inh inconclusive and Vaccinia Venus -24%.
For CCc1ccccc1NC(=O)CSc1ncccc1C(=O)O the results were FMDV antiviral 6%, HCMV antiviral 7, VACV mCherry inh -1% and Vaccinia Venus -7%.
`O=c1c2ccccc2nc(/C=C/c2ccccc2)n1-c1ccccc1O` gave FMDV antiviral -14%, HCMV antiviral -95*, VACV mCherry inh -9%, HCV inh -28% and Vaccinia Venus -12%.
Screening COc1ccc(NS(=O)(=O)c2ccc3oc(SCc4ccc(F)cc4)nc3c2)cc1 returned FMDV antiviral inconclusive, HCMV antiviral -61*, VACV mCherry inh inconclusive, HCV inh 11µM* and Vaccinia Venus inconclusive.
Cc1ccc(-c2csc(NC(=O)/C=C/c3cccs3)n2)cc1C was read as FMDV antiviral inconclusive, HCMV antiviral 39, VACV mCherry inh inconclusive, HCV inh 11µM* and Vaccinia Venus -27%.
`C=C(C)CN(Cc1ccccc1)C(=S)Nc1ccccc1` gave FMDV antiviral 12%, HCMV antiviral -18, VACV mCherry inh -8%, HCV inh -13% and Vaccinia Venus 1%.
`COC(=O)c1ccc(C)c(NC(=O)c2c(-c3ccccc3)noc2C)c1` gave HCMV antiviral -9, VACV mCherry inh -2%, HCV inh 9% and Vaccinia Venus -17%.
For CCCN(C(=O)c1ccc(N(C)S(=O)(=O)c2ccc(C)cc2)cc1)C1CCS(=O)(=O)C1 (centres undefined) the results were FMDV antiviral -22%, HCMV antiviral -29, VACV mCherry inh inactive, HCV inh 5% and Vaccinia Venus -17%.
`COc1ccc(OC)c(CN2CCCC(C(=O)c3ccccc3SC)C2)c1` (centres undefined) gave FMDV antiviral inconclusive, HCMV antiviral -63*, VACV mCherry inh -21%, HCV inh 10µM* and Vaccinia Venus 9%.
Screening Cc1cc([N+](=O)[O-])ccc1NCc1ccc2ccccc2c1 returned HCMV antiviral -27, VACV mCherry inh inactive, HCV inh 11µM* and Vaccinia Venus -8%.
O=C(CN(C(=O)CCC(=O)Nc1ccccn1)c1ccc(F)cc1)NCc1ccc(F)cc1 was read as FMDV antiviral 14%, HCMV antiviral 21, VACV mCherry inh -15%, HCV inh 8% and Vaccinia Venus -13%.
`NNc1nnc2c3cc(F)ccc3n(Cc3ccccc3)c2n1` gave FMDV antiviral 5%, HCMV antiviral -95*, VACV mCherry inh -29%[7.34 µM], HCV inh inconclusive and Vaccinia Venus -16%[7.34 µM].
`COC(=O)C1C(=O)C(C(=O)/C=C/c2ccco2)C(=O)CC1(C)C` (centres undefined) gave FMDV antiviral -13%.
Screening Cc1cc(C)n(CCCNC(=O)CCNS(=O)(=O)c2ccccc2C(F)(F)F)n1 returned FMDV antiviral 0%, HCMV antiviral 17, VACV mCherry inh -12%, HCV inh -12% and Vaccinia Venus -7%.
Screening Cc1cc(C(=O)CSc2nnc3ccccn23)c(C)n1-c1ccccc1 returned FMDV antiviral 3.2µM*, HCMV antiviral -72*, VACV mCherry inh -22%, HCV inh 16% and Vaccinia Venus -9%.
Screening CCc1nc2c(OCCC3CCCCC3)cccn2c1N(C)C(=O)c1ccc(C)cc1 returned FMDV antiviral inconclusive, HCMV antiviral 80, VACV mCherry inh -16% and Vaccinia Venus -9%.
`CO/N=C/c1ccc(Oc2ccc([N+](=O)[O-])cc2[N+](=O)[O-])c(OC)c1` gave FMDV antiviral -7%, HCMV antiviral 21, VACV mCherry inh inactive, HCV inh inconclusive and Vaccinia Venus -22%.
